# This is a sample that favours compounds with a hit; in the whole collection about 0.41% have one here.
# TRPML1 inh – inhibitors of human TRPML1 channel. Q9GZU1. TRPML1-inducible cells, Ca2+ dye fluorescence, FDSS; active compounds read low; inhibition of EC80 agonist-evoked calcium signal. activity change, negative = inhibition, % (concentration not given with the values). 0.02% of 390,000 active. AID 624415; in the data active means activity change below about -50%; inconclusive means between about -30% and that limit;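 further: stimulus is agonist 54-4 at its EC80 concentration; on the % scale 0 is the no-effect control and ±100 the full control effect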
# Target sequence (Q9GZU1 whole entry, looked up): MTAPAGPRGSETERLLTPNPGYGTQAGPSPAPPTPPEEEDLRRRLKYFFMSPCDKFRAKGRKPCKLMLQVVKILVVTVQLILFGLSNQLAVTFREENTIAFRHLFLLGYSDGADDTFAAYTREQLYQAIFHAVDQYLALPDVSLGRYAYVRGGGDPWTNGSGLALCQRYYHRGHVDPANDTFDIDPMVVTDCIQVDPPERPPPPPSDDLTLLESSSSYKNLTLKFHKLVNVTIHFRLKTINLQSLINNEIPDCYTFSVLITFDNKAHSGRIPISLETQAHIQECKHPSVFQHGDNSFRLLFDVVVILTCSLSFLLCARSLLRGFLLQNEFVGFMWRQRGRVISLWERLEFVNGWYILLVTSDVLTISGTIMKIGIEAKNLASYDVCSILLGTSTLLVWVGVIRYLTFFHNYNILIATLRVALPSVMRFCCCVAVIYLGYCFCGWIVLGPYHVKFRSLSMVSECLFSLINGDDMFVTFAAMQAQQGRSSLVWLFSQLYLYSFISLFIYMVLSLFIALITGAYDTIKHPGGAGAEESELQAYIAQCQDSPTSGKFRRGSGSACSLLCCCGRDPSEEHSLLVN
#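 TRPML1-DL cells, Tet-induced overnight (~16 h, 37 °C) at 1,500 cells/well, were loaded with Ca8 no-wash dye plus quencher for 45-90 min at room temperature. Compounds were pinned during FDSS kinetic reading; agonist 54-4 at EC80 (4 uM final) then added.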
# TRPV1 agonist – activates the human vanilloid receptor TRPV1; 0.19% of 320,000 active; activation, % at 8.33 µM; TRPV1-expressing cells, Fluo-8 calcium influx, agonist mode; Q8NER1; in the data active means activation above about 80%; inconclusive means between about 30% and that limit; further: 0% is about no effect
#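 TRPV1-expressing cells were cultured overnight at 35.5C and loaded with Fluo-8 calcium dye for 40 to 90 min at room temperature. After a 10 s baseline, compound was added and calcium influx was read kinetically for 3 min (ex 480/em 520 nm).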
# AT treatment – potential ataxia-telangiectasia treatments restoring KAP-1 phosphorylation; Potency, µM (highest dose often 57.5 µM), without a hit: top-dose activation, actives largely listed as activators; 0.19% of 320,000 active; F2112 A-T fibroblasts, KAP-1 phosphorylation AlphaLISA; neocarzinostatin DNA damage 30 min before lysis; active means well fitted activation curve with a large enough effect; inconclusive means small, poorly fitted or top-dose-only effect; inactive means no such curve, though single readings can be large or run the other way; further: potency means the concentration at half of the fitted maximal effect; % of control where 0% means no effect; nearly all actives have a fitted effect of over 45% in size
#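 ATM-like activity read as KAP-1 phosphorylation via AlphaLISA donor/acceptor antibody pairs after lysis and 6 hr at 25C. Cells were ATM-null patient fibroblasts (F2112, hTERT), dosed 60 min, then exposed to the DSB inducer NCS for 30 min.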
# TRPV1 potentiator – potentiators of human vanilloid receptor 1 (TRPV1); TRPV1-expressing cells, Fluo-8 calcium influx, capsaicin EC20 potentiation; potentiation, % at 8.33 µM; 0.02% of 320,000 active; in the data active means potentiation above about 80%; inconclusive means between about 30% and that limit; further: 0% is about no effect
#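 TRPV1-expressing cells were cultured overnight at 35.5C and loaded with Fluo-8 calcium dye for 40 to 90 min at room temperature. After a 10 s baseline, compound was added and calcium influx was read kinetically for 3 min (ex 480/em 520 nm).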
# TRPML1 ag – agonists of human TRPML1 channel; Q9GZU1; TRPML1-expressing cells, Ca2+ dye fluorescence, FDSS; activation, % (no concentration beside the values); 0.12% of 410,000 active; AID 624414; in the data active means activation above about 50%; inconclusive means mostly about 30% to 49%; further: 0% is about no effect
#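 Tetracycline-induced TRPML1-DL cells are seeded and incubated overnight before loading with a no-wash Ca2+ dye and quencher. Agonist activity is taken from the 110 s fluorescence read following compound pin-transfer on an FDSS, before EC80 54-4 challenge.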
# Starred values were filed as active, the others as inactive; ? = inconclusive; / = no result shown.
SMILES,TRPML1 inh,TRPV1 agonist,AT treatment,TRPV1 potentiator,TRPML1 ag
Cc1ccc2nccnc2c1,/,/,/,/,0
O=C(c1cc(-c2ccc(Cl)c(Cl)c2)on1)N1CCOCC1,6,80*,-6%,4,0
Cc1nc2ccc3nc(NC(=O)c4ccc5c(c4)OCCO5)sc3c2s1,0,-4,25µM*,17,0
Cc1nc2ccccc2cc1OCc1ccc(Cl)cc1,8,83*,18%,-15,0
COc1ccc(/C=C/C(=O)c2c(O)c(OC)c3occc3c2OC)cc1OC,/,/,/,/,0
N#CC(C#N)=C1C=C2C=C(N3CCOCC3)CCC2CC1 (centres undefined),-7,140*,9%,-12,123*
COC(=O)C(c1ccccc1)C(C(=O)OC)c1ccccc1 (centres undefined),-6,-1,-1%,-2,0
N#C/C(=C/c1ccc(-c2cccc([N+](=O)[O-])c2)o1)C(=O)Nc1nc(-c2cccs2)cs1,-11,/,/,/,-1
Cc1ccn2c(NCc3ccccc3)c(-c3cccc(SC4CCCCC4)c3)nc2c1,31,/,?,/,-1
O=S(=O)(c1ccccc1)N1N=C(c2cccs2)CC1c1ccc(F)cc1 (centres undefined),-9,1,5%,11,-1
Cc1nc2ccccc2nc1-c1csc(-c2ccccc2)n1,/,/,/,/,-1
FC(F)(F)c1cnc(Nc2ccc(N3CCOCC3)cc2)c(Cl)c1,-1,-2,11%,0,0
Cc1ccc(S(=O)(=O)N(C)c2ccccc2)cc1,11,1,5%,-3,-1
O=C(Cc1ccc(Cl)cc1)NO,/,/,/,/,-1
COc1cc(C#Cc2c(-c3cncn3C)n(C)c3ccc(-c4ccc(OC)nc4)cc23)cc(OC)c1,-8,0,32µM*,-7,-1
NC(=O)C1CCN(Cc2nc3cc(C(F)(F)F)ccc3c(=O)[nH]2)CC1,-7,7,11µM*,-23,0
COCCN1C(=O)/C(=C/c2ccc(N3CCCC3)cc2)SC1=S,-11,17,3%,-5,60*
CCN(CC)c1ccc2cc(-c3nc(-c4ccc(OC)cc4)cs3)c(=O)oc2c1,-26,?,25µM*,3,118*
Cc1ccc(CC(=O)NO)cc1,/,/,/,/,0
COc1ccc(C(=O)NC2CCCc3ccccc32)cc1OC1CCN(C(C)=O)CC1 (centres undefined),-54*,1,33%,-16,0
COc1ccc(CNC(=O)COC(=O)c2cc(-c3cccs3)nc3ccccc23)cc1OC,-5,88*,9%,-19,0
COC(=O)c1ccc(Cl)cc1N(Cc1c(F)cccc1Cl)S(C)(=O)=O,-6,3,-1%,-14,108*
COc1cccc(Cn2cnc3c(cnn3C(C)(C)C)c2=O)c1,-12,/,/,/,0
c1ccc(Nc2ccnc(Nc3ccccc3)n2)cc1,6,8,20µM*,-11,2
CC(C)(C)c1ccc(/C=N/NC(=O)c2ccccn2)cc1,-2,83*,-1%,3,0
SMILES,TRPML1 inh,TRPV1 agonist,AT treatment,TRPV1 potentiator,TRPML1 ag
COc1ccc(N2CCN(C(c3ccccc3)c3nnnn3C(C)C)CC2)cc1 (centres undefined),/,/,/,/,61*
NC(=O)[C@H]1CC2(CC(c3cccc(NC(=O)COc4ccc(Cl)cc4)c3)=NO2)CN1C(=O)CC(c1ccccc1)c1ccccc1 (some centres undefined),24,-1,-13%,?,1
CN1CCN(C2=CC3=CC(=C(C#N)C#N)CCC3CC2)CC1 (centres undefined),-71*,184*,0%,-5,140*
Cc1ccc(S(=O)(=O)c2c(N)n(Cc3ccco3)c3nc4ccccc4nc23)cc1,-2,8,32µM*,13,0
COc1ccc(CCNC2=NCCS2)cc1OC,11,2,1.3µM*,-12,0
N#C/C(=C\c1ccc(N2CCOCC2)o1)c1nc2ccccc2[nH]1,-13,-3,-12%,11,60*
COc1ccc(/C=C/C(=O)OCC(=O)NCc2ccccc2)cc1OC,6,0,11%,19,1
c1ccc(Nc2nc(NCc3ccco3)c3ccccc3n2)cc1,-15,-3,12%,12,1
CC(C)c1ccc(/C=C/C(=O)N2CCCCCC2)cc1,30,?,13%,0,1

# Assay outcomes as filed in PubChem.
